For assay [1], the target named is Calcium and integrin-binding protein 1 (Homo sapiens) (UniProt Q99828). The experiment in a line: Validation qHTS for Identification of Calcium Integrin Binding protein 1 (CIB1) Competitor (AID 1508618). Further: on the % scale 0 is the no-effect control and ±100 the full control effect. The essentials:
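CIB1-GST (1 uM final) incubated 15 min at room temperature with compounds (up to 114 uM), then FITC-labelled alphaIIb peptide (100 nM) added. FP read (Ex 480/Em 540) after 15 min, pH 7.4 buffer containing 5 mM CaCl2.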

Assay [2] has the same target. Nature of the assay: Primary qHTS for Identification of Calcium Integrin Binding Protein 1 (CIB1) Competitor (AID 1508620).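 Further: GST tagged CIB1 binding a fluorescein labelled alphaIIb integrin peptide tracer; top concentration of the series differs between compounds; on the % scale 0 is the no-effect control and ±100 the full control effect.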 The essentials:
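CIB1-GST (1 uM final) and compound incubated 15 min at room temperature before adding FITC-alphaIIb peptide tracer (100 nM final). Competition for binding read by fluorescence polarization (ex 480, em 540) after another 15 min at room temperature.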

The nature of assay [3]: Counterscreen qHTS for small molecule stabilizers of the endoplasmic reticulum resident proteome: GLuc-NoTag assay (AID 1508627).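 Further: SH-SY5Y cells given compound then 100 nM thapsigargin to empty ER calcium; series mostly up to about 76 µM; 0% = thapsigargin alone and -100% = DMSO vehicle control.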 The gist of the method:
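Counterscreen line: SH-SY5Y-GLuc-NoTag cells, treated with compound 19 hr before a 4 hr, 100 nM thapsigargin calcium depletion. Secreted Gaussia luciferase in the medium was measured by luminescence after coelenterazine was added (0.07x final), with cells unlysed.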
(In general: A counterscreen serves to expose hits that act by an unwanted route or on another target.)

Assay [4] is described as follows: Primary qHTS for small molecule stabilizers of the endoplasmic reticulum resident proteome: Secreted ER Calcium Modulated Protein (SERCaMP) assay (AID 1508630). Further: on the % scale 0 is the no-effect control and ±100 the full control effect. The essentials:
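The SH-SY5Y reporter protocol was run at 3 concentrations up to 38.3 uM (primary) or 11 concentrations (follow-up): 16 h compound, 100 nM thapsigargin for 4 h, then extracellular luciferase luminescence.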
For orientation: qHTS replaces the single test concentration by a dilution series.

Assay [5] is described as follows: A High-Content qHTS Against Drug Library for the Identification of Small Molecules that Inhibit DYT1 Early Onset Primary Dystonia-Associated Cell Pathology (AID 1645839; calls by dose curve; further: series mostly up to about 46 µM). The gist of the method: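 High-content imaging quantified EGFP-TorsinA mislocalization in HEK293-derived cells inducibly expressing DYT1 mutant torsinA, after 48 h exposure to compound given together with tetracycline induction. Cell count served as a toxicity channel alongside %pathology.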

Assay [6] deals with Cytochrome P450 2D6 (Homo sapiens) (UniProt P10635). The experiment in a line: Cytochrome P450 family 2 subfamily D member 6 (CYP2D6) small molecule antagonists: luciferase biochemical (cell-free) qHTS assay (AID 1645840; active means well fitted curve in the direction sought with a large enough effect in the repeat runs; an effect the other way counts as inactive or inconclusive; further: nearly all actives have a fitted effect of over 55% in size; further: potency means the concentration at half of the fitted maximal effect). The gist of the method: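 P450-Glo CYP2D6 system: proluciferin substrate converted by enzyme to luciferin, read by luminescence proportional to activity. Enzyme-substrate mix with compound 10 min at room temperature, then NADPH regeneration 1 h before detection reagent.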
Cytochrome P450 2D6 (Homo sapiens), sequence (P10635 whole entry, looked up): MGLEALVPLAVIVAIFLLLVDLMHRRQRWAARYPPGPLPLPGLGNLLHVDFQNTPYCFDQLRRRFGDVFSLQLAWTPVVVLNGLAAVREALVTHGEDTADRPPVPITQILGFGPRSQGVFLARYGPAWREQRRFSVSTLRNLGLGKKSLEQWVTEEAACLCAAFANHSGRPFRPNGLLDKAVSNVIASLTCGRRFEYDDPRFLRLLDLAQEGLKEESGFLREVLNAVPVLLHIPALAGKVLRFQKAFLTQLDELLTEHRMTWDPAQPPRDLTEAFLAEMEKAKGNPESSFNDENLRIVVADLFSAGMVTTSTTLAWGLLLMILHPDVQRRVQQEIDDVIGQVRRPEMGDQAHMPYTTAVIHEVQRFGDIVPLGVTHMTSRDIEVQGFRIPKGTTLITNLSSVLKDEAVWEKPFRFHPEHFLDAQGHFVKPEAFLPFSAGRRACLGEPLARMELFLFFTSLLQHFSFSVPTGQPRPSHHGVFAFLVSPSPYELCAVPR

In assay [7] the target is Cytochrome P450 2C9 (Homo sapiens) (UniProt P11712). The experiment in a line: Cytochrome P450 family 2 subfamily C member 9 (CYP2C9) small molecule antagonists: luciferase biochemical (cell-free) qHTS assay (AID 1645842; active means well fitted curve in the direction sought with a large enough effect in the repeat runs; an effect the other way counts as inactive or inconclusive; further: series mostly up to about 57 µM; on the % scale 0 is the no-effect control and ±100 the full control effect; nearly all actives have a fitted effect of over 55% in size). The gist of the method: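 P450-Glo CYP2C9 system: proluciferin substrate with enzyme in mix containing 0.4% BSA, 10 min at room temperature, then NADPH regeneration solution added and incubated 1 h at 37C. Detection reagent stopped reaction; luminescence read after 20 min as RLU.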
Cytochrome P450 2C9 (Homo sapiens), sequence (P11712 whole entry, looked up): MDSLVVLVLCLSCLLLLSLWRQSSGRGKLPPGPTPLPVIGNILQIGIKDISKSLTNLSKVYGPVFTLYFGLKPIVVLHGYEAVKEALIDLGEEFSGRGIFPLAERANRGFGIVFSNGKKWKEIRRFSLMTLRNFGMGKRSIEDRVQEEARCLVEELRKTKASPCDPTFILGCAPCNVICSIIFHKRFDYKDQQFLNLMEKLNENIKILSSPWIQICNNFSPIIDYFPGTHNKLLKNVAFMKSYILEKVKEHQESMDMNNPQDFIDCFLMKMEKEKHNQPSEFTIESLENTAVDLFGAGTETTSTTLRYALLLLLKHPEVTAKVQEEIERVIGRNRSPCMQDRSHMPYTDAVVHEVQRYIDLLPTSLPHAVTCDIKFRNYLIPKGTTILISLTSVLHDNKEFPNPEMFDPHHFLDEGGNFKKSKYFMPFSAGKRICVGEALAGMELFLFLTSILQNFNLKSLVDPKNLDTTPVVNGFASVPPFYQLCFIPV

For assay [8], the target named is Papain (Carica papaya) (UniProt P00784). The experiment in a line: Primary qHTS assay for inhibitors of the protease papain (AID 1645873).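 Further: papain turnover of Z-FR-AMC read as the AMC fluorescence gain over 10 min; series mostly up to about 50 µM; on the % scale 0 is the no-effect control and ±100 the full control effect.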
Papain (Carica papaya), sequence (P00784 whole entry, looked up, the tested form may be a part): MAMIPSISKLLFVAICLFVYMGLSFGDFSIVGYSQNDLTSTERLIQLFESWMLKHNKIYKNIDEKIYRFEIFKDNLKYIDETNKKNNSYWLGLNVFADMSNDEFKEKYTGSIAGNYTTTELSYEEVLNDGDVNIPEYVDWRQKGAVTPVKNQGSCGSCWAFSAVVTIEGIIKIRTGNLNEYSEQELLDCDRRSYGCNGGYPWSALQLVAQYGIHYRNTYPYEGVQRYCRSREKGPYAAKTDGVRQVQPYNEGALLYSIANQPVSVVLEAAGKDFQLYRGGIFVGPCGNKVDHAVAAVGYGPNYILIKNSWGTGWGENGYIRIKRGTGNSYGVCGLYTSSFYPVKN
Assay [9] can be described thus: Primary qHTS for inhibitors of nuclear receptor binding SET domain protein 2 (NSD2) in an isogenic RCH-ACV NSD2 p.E1099K mutant (9B) (AID 1645876). Further: nearly all actives have a fitted effect of over 70% in size.
A short description of assay [10]: Confirmatory qHTS for small molecule stabilizers of the endoplasmic reticulum resident proteome: Secreted ER Calcium Modulated Protein (SERCaMP) assay (AID 1508628). Further: nearly all actives have a fitted effect of over 40% in size. Further: potency means the concentration at half of the fitted maximal effect. The gist of the method:
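GLuc-SERCaMP-expressing SH-SY5Y cells, pretreated 16 h with compound, are challenged with thapsigargin to empty ER calcium stores; after 4 h, coelenterazine is added directly to the medium and luminescence is imaged.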

Assay [11] in a line: Primary qHTS for inhibitors of nuclear receptor binding SET domain protein 2 (NSD2) in an RCH-ACV wild type WT cells (2C) (AID 1645877). Further: nearly all actives have a fitted effect of over 70% in size. Further: potency means the concentration at half of the fitted maximal effect.
A short description of assay [12]: Cell Viability qHTS for small molecule stabilizers of the endoplasmic reticulum resident proteome (AID 1508629). Conditions: cell viability counter-screen, 100 nM thapsigargin for final 4 h.
The target in assay [13] is Cytochrome P450 3A4 (Homo sapiens) (UniProt P08684). Nature of the assay: Cytochrome P450 family 3 subfamily A member 4 (CYP3A4) small molecule antagonists: luciferase qHTS assay (AID 1645841; active means well fitted curve in the direction sought with a large enough effect in the repeat runs; an effect the other way counts as inactive or inconclusive; further: nearly all actives have a fitted effect of over 45% in size). The gist of the method:
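Luminescent CYP3A4 activity readout: compounds plus enzyme-substrate mix 10 min at room temperature, reaction started with NADPH regenerating system for 1 h, stopped with detection reagent, read after 20 min. Ketoconazole served as control.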

Molecules are shown by their SMILES. Results filed as inconclusive are left out. A number with no mark means an inactive call. Calls of active or inactive are those of the source. Unless noted, the call rests on the fitted dose curve; in most records, active means well fitted curve in the direction sought with a large enough effect; inconclusive means small, poorly fitted or top-dose-only effect, or another doubt; inactive means no such curve, though single readings can be large; an effect the other way counts as inactive or inconclusive.

Calcium and integrin-binding protein 1 (Homo sapiens), sequence (Q99828 whole entry, looked up): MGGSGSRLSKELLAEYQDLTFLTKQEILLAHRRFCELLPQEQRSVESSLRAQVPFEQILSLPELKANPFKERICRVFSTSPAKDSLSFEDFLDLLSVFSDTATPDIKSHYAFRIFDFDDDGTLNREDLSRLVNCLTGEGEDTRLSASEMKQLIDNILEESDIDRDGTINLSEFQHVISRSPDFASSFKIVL
Cytochrome P450 3A4 (Homo sapiens), sequence (P08684 whole entry, looked up): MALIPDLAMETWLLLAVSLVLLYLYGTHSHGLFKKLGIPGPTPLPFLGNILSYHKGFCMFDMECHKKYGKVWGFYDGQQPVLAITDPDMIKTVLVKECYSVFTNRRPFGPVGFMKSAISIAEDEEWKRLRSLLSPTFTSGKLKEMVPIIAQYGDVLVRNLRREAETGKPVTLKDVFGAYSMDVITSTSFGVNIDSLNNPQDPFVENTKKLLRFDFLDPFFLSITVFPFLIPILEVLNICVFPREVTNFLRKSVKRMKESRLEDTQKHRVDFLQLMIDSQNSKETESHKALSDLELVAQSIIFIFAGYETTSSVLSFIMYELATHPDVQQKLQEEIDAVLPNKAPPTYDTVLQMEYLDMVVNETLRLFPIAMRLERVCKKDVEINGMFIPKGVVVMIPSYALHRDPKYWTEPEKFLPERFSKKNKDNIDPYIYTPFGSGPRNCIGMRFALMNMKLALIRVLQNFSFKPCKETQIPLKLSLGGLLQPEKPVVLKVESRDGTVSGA

As to `CN(C)CC[C@@H](c1ccc(Br)cc1)c1ccccn1`, the result in [1] was inactive. The Potency entry in [2], in [3], in [4], in assay [5], in assay [7] and in assay [8] was “inactive” each time. In assay [9], the Potency entry was “inactive”. Further, the Potency in assay [6] was 4.9 µM (active).
As to `COC(=O)[C@H]1[C@H]2C[C@@H]3c4[nH]c5cc(OC)ccc5c4CCN3C[C@H]2C[C@@H](OC(=O)c2cc(OC)c(OC)c(OC)c2)[C@@H]1OC`, in assay [1], the outcome was inactive. Further, the Potency result in assay [2], in assay [9] and in assay [11] was “inactive” in each case. Further, the Potency in [10] was 15.8 µM (active); in assay [6] it was 15.5 µM (active).
Take `COc1cc(C(=O)OCCCN2CCCN(CCCOC(=O)c3cc(OC)c(OC)c(OC)c3)CC2)cc(OC)c1OC`: the outcome in assay [1] was inactive. The Potency result in assay [2], in [3] and in [8] was “inactive” each time. In addition, in assay [12], the max response is -32.9%. The Potency in [11] was 23.7 µM (active).
Regarding `N[C@@H](COP(=O)(O)O)C(=O)O`, the outcome in assay [1] and in assay [13] was inactive. In addition, the Potency result in assay [2], in [4], in assay [5], in assay [6], in [7] and in [8] was “inactive” each time. The Potency entry in [9] is “inactive”.
Regarding `C[N+](C)(C)CCOC(N)=O`, the result in assay [1] was inactive. The Potency entry in [2], in assay [4], in assay [5], in [6], in assay [7] and in assay [8] was “inactive” in each case.
`COC(=O)[C@@H](N)Cc1ccc(O)c(O)c1`: the outcome in assay [1] was inactive. Moreover, the Potency result in assay [2], in assay [5], in [6], in assay [7] and in [8] was “inactive” each time. Besides, the Potency in [10] is 35.5 µM (active). In addition, the max response in [12] is -5.59%.
As to `CCC(=O)c1ccc2c(c1)N(CCCN(C)C)c1ccccc1S2`, in assay [1], the result was inactive. In addition, the Potency result in assay [2], in [3], in assay [10], in assay [7] and in [8] was “inactive” each time. Moreover, the Potency in assay [6] is 0.49 µM (active).
As for `OCCN1CCN(CCCN2c3ccccc3C=Cc3ccccc32)CC1`, the outcome in assay [1] was inactive. Further, the Potency entry in assay [2], in assay [3] and in [7] was “inactive” each time. In addition, the max response in assay [12] is -5.61%. In addition, the Potency in [6] is 13.8 µM (active).
In the case of `CN1CCN(C2=Nc3ccccc3Oc3ccc(Cl)cc32)CC1`, in assay [1], the result was inactive. Further, the Potency result in assay [2], in assay [3], in assay [7] and in assay [8] was “inactive” throughout. Besides, in assay [12], the max response was 14.4%. Besides, the Potency in [6] is 3.89 µM (active).
Consider `C(=C\c1ccccc1)/CN1CCN(C(c2ccccc2)c2ccccc2)CC1`, for which the outcome in assay [1] was inactive. The Potency result in assay [2], in assay [3], in assay [8], in [9] and in assay [11] was “inactive” each time.
Consider `O=C(O)CN(CCN(CC(=O)O)CC(=O)O)CCN(CC(=O)O)CC(=O)O`, for which the result in assay [1] was inactive. Moreover, the Potency entry in assay [2], in assay [3], in [10], in assay [4], in [5] and in assay [6] was “inactive” in each case. The Potency entry in assay [7], in assay [8] and in [9] was “inactive” each time. The max response in assay [12] is 25%.
For the compound `CN(C)C(=O)Oc1cccc([N+](C)(C)C)c1`, in [1], the outcome was inactive. The Potency entry in assay [2], in assay [4], in [5], in [6], in [7] and in assay [8] was “inactive” in each case. Further, in assay [9], the Potency entry was “inactive”.
In the case of `CC(C)(C)NCC(O)c1cc(O)cc(O)c1` (stereo unspecified), the result in assay [1] was inactive. Further, the Potency entry in assay [2], in assay [4], in assay [5], in assay [6] and in assay [7] was “inactive” each time.

These data come from PubChem BioAssay (NCATS).
